In PubChem BioAssay (EPA / NIEHS):
Records with an inconclusive call do not appear. Activity calls are given as the source filed them. The calls were made as follows, unless noted: active = hit-call score of the fitted dose curve at least 0.9, where 1 is the maximum; inactive = score below 0.9.

Experiments:
[1] = ATG_PBREM_CIS: Attagene CIS-FACTORIAL HepG2 Assay for human Phenobarbital-responsive Enhancer Module (PBREM) (AID 2282955); settings: HepG2 PBREM cis-reporter, Attagene multiplexed transcription; actives raise or lower the signal
Outline: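 HepG2 cells transiently transfected with multiple cis-regulated reporter transcription units; endogenous factor activity at the PBREM element measured as reporter mRNA 24 h after dosing, via RT-PCR and capillary electrophoresis of fluorescent fragments; bidirectional fitting versus DMSO.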

[2] = molecular target: Paired box protein Pax-6 (Homo sapiens) (UniProt P26367); assay: ATG_Pax6_CIS: Attagene CIS-FACTORIAL HepG2 Assay for human Paired Box 6 (PAX6) (AID 2282956); settings: HepG2 CIS-FACTORIAL PAX6 reporter transcription, RNA readout; actives raise or lower the signal
Paired box protein Pax-6 (Homo sapiens), sequence (P26367 whole entry, looked up): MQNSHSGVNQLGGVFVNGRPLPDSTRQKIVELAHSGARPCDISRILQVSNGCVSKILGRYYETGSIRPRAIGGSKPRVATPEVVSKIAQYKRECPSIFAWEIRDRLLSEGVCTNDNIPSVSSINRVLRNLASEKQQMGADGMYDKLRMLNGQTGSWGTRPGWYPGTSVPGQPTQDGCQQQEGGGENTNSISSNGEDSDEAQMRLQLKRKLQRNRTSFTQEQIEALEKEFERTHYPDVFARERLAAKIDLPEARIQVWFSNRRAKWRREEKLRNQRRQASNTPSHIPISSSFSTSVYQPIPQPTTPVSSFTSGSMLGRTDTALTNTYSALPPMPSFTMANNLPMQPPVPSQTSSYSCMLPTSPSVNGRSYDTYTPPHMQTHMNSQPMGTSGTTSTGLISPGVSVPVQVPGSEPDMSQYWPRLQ
Outline: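 Transient MRTU transfection of HepG2 → compound exposure 24 h → TriZol RNA, oligo(dT) RT → PCR, 6-FAM primer extension, HpaI cut → capillary electrophoresis; activity fitted both directions against DMSO.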

[3] = ATG_PXRE_CIS: Attagene CIS-FACTORIAL HepG2 Assay for human Pregnane X Receptor Element (PXRE) (AID 2282957); settings: HepG2 Attagene CIS-FACTORIAL PXRE reporter, mRNA; actives raise or lower the signal
Outline: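 Transfect HepG2 with MRTUs (cis promoter elements); dose chemical, incubate 24 h; isolate RNA, RT with oligo(dT), PCR, 6-FAM label, HpaI cut, CE. Gain/loss fit vs DMSO.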

[4] = ATG_PPRE_CIS: Attagene CIS-FACTORIAL HepG2 Assay for human Peroxisome Proliferator-activated Response Element (PPRE) (AID 2282958); settings: HepG2 PPRE cis-element reporter, Attagene transcription factor profiling; actives raise or lower the signal
Outline: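 HepG2 cells transiently transfected with multiplexed cis-element reporter units measure endogenous transcription factor activity. After 24 h compound exposure, reporter mRNA is quantified by RT-PCR, 6-FAM labeling, HpaI digestion and capillary electrophoresis; bidirectional fits are made against DMSO baseline.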

[5] = ATG_RORE_CIS: Attagene CIS-FACTORIAL HepG2 Assay for human RAR-related Orphan Receptor Element (RORE) (AID 2282959); settings: HepG2 Attagene cis-factorial RORE reporter, mRNA; actives raise or lower the signal
Outline: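 HepG2 cells transiently transfected with multiple cis-element reporter transcription units, exposed to chemical for 24 h. Reporter mRNA quantified by RT-PCR, 6-FAM primer-extension labeling, HpaI digestion and capillary electrophoresis; bidirectional fit versus DMSO baseline.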

[6] = ATG_Sox_CIS: Attagene CIS-FACTORIAL HepG2 Assay for human SRY-box transcription factor (SOX) (AID 2282960); settings: HepG2 Attagene cis-factorial SOX reporter, mRNA; actives raise or lower the signal
Outline: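 HepG2 cells transiently transfected with cis-element-driven multiple reporter transcription units, dosed 24 h; reporter mRNA measured by RT-PCR, FAM labelling, HpaI digestion and capillary electrophoresis. Bidirectional fit versus DMSO baseline.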

[7] = molecular target: Transcription factor Sp1 (Homo sapiens) (UniProt P08047); assay: ATG_Sp1_CIS: Attagene CIS-FACTORIAL HepG2 Assay for human Specificity Protein 1 (Sp1) (AID 2282961); settings: HepG2 Sp1 cis-reporter transcription, actives raise or lower the signal
Transcription factor Sp1 (Homo sapiens), sequence (P08047 whole entry, looked up): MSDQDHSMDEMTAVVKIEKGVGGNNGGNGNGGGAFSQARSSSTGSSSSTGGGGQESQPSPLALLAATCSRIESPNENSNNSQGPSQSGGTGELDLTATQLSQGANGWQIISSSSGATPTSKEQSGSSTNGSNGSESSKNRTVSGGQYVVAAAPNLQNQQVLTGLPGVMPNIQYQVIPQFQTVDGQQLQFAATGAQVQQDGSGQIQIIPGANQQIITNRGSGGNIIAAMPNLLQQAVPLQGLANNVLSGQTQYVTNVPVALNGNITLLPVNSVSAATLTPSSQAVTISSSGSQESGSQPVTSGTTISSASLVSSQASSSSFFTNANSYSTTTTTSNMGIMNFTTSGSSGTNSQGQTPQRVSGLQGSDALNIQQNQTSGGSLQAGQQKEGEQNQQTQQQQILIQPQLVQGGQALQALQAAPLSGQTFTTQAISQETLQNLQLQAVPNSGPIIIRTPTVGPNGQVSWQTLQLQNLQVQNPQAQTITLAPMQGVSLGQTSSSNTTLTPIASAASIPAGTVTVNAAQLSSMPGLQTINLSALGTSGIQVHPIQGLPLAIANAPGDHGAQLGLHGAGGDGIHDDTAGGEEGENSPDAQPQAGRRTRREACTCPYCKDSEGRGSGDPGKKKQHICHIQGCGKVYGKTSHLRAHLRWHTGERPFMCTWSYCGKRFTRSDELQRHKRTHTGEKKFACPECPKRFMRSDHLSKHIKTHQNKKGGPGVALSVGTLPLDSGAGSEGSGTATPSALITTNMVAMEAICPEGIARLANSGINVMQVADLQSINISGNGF
Outline: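 HepG2 cells transiently transfected with multiple reporter transcription units driven by cis-regulatory elements; Sp1-responsive reporter mRNA measured 24 h after dosing by RT-PCR and capillary electrophoresis fluorescence, fitted bidirectionally against DMSO baseline.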

[8] = ATG_SREBP_CIS: Attagene CIS-FACTORIAL HepG2 Assay for human Sterol Regulatory Element Binding (SREBP) (AID 2282962); settings: HepG2 Attagene cis-factorial SREBP reporter, mRNA; actives raise or lower the signal
Outline: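 Transfected HepG2 (cis-regulated reporter library, endogenous TFs) → compound 24 h → total RNA → oligo(dT) RT → reporter-specific PCR → FAM primer extension, HpaI cut → CE fluorescence. Fit bidirectional vs DMSO.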

[9] = molecular target: Signal transducer and activator of transcription 3 (Homo sapiens) (UniProt P40763); assay: ATG_STAT3_CIS: Attagene CIS-FACTORIAL HepG2 Assay for human Signal Transducer and Activator of Transcription 3 (STAT3) (AID 2282963); settings: HepG2, Attagene cis-factorial STAT3 reporter transcription; actives raise or lower the signal
Signal transducer and activator of transcription 3 (Homo sapiens), sequence (P40763 whole entry, looked up): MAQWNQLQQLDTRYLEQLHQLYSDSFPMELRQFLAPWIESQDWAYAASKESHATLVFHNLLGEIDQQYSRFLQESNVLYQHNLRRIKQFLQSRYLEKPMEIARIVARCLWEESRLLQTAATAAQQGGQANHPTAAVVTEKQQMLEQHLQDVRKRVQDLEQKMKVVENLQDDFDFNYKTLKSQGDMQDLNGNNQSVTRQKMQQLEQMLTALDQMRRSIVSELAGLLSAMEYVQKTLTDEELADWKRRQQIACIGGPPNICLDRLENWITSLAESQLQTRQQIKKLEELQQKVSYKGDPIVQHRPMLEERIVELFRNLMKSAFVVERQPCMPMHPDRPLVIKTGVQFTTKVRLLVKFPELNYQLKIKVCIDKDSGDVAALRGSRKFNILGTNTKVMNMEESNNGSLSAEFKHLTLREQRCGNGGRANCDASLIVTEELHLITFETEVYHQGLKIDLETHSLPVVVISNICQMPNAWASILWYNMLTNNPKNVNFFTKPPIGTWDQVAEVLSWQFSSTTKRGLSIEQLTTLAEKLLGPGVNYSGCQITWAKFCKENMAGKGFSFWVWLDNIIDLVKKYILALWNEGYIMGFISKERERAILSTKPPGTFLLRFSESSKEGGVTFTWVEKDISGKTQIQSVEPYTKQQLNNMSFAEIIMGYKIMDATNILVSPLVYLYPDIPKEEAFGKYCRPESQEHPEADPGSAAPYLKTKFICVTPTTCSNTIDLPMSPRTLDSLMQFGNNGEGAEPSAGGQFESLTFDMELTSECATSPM
Outline: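 HepG2 cells transiently transfected with cis-element-driven multiple reporter transcription units; after 24 h chemical exposure, reporter mRNA measured by RT-PCR, 6-FAM primer-extension labelling, HpaI digestion and capillary electrophoresis. Bidirectional fitting versus DMSO baseline.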

[10] = ATG_TA_CIS: Attagene CIS-FACTORIAL HepG2 Assay for human TA Basal Promoter (AID 2282964); settings: HepG2 Attagene CIS-factorial TA basal promoter reporter; actives raise or lower the signal
Outline: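 Read-out: fluorescent reporter-transcript fragments resolved by capillary electrophoresis after RT-PCR and HpaI digestion. Source: HepG2 cells carrying transiently transfected multi-reporter cis constructs, treated 24 h. Endpoint fitted bidirectionally relative to DMSO.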

[11] = ATG_TCF_b_cat_CIS: Attagene CIS-FACTORIAL HepG2 Assay for human T-Cell-Factor with beta-catenin (TCF/b-cat) (AID 2282965); settings: HepG2 TCF/beta-catenin cis-reporter transcription, actives raise or lower the signal
Outline: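 Using capillary electrophoresis as the read-out, labelled reporter cDNA fragments from transiently transfected HepG2 were sized and quantified. Exposure lasted 24 hours; activity in either direction was referenced to DMSO.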

[12] = ATG_TAL_CIS: Attagene CIS-FACTORIAL HepG2 Assay for human TAL Basal Promoter (AID 2282966); settings: HepG2 Attagene cis-factorial TAL promoter reporter; actives raise or lower the signal;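 also: background control endpoint measuring basal TAL promoter reporter mRNA not a specific factor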
Outline: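 Fluorescence of labelled reporter cDNA fragments, resolved by capillary electrophoresis, gave the readout. Human HepG2 liver cells carried transiently transfected cis-element reporter units and were treated for 24 hours; activity was fitted bidirectionally against DMSO.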

[13] = ATG_TGFb_CIS: Attagene CIS-FACTORIAL HepG2 Assay for human Transforming Growth Factor (TGF) (AID 2282967); settings: HepG2 Attagene CIS TGFb reporter, mRNA transcription; actives raise or lower the signal
Outline: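 Transient MRTU transfection of HepG2 (FuGene 6). Dose 24 h. TriZol RNA, oligo(dT) RT, PCR, 6-FAM primer extension, HpaI cut, CE. Bidirectional fit, DMSO = baseline.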

[14] = ATG_VDRE_CIS: Attagene CIS-FACTORIAL HepG2 Assay for human Vitamin D Receptor Element (VDRE) (AID 2282968); settings: HepG2 VDRE cis-reporter transcription, actives raise or lower the signal
Outline: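 HepG2 cells transiently transfected with cis-element reporter units, dosed 24 h; reporter mRNA measured by RT-PCR, 6-FAM labeling, HpaI digestion and capillary electrophoresis. Activity fitted bidirectionally against DMSO baseline.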

[15] = molecular target: Nuclear receptor subfamily 1 group I member 3 (Homo sapiens) (UniProt Q14994); assay: ATG_CAR_TRANS: Attagene TRANS-FACTORIAL HepG2 Assay for human Constitutive Androstane Receptor (CAR) (AID 2282969; active = hit-call score of the fitted dose curve at least 0.9, where 1 is the maximum;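 also: activators raise reporter mRNA above DMSO so AC50 marks induction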); settings: HepG2 Attagene TRANS-FACTORIAL CAR reporter
Nuclear receptor subfamily 1 group I member 3 (Homo sapiens), sequence (Q14994 whole entry, looked up, the tested form may be a part): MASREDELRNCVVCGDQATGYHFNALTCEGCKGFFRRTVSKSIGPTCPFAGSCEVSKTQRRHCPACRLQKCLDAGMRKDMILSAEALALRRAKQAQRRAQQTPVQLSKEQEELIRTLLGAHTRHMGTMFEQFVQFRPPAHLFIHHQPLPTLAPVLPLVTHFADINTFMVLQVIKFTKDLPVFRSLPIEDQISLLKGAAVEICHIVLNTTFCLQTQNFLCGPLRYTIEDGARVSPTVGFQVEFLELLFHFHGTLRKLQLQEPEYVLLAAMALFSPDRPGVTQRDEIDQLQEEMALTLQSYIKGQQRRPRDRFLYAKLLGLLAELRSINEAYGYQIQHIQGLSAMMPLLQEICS
Outline: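 HepG2 cells transiently transfected with multiplexed GAL4-UAS reporter units expressing chimeric NR-Gal4 proteins; compound exposure 24 h. Reporter mRNA measured by RT-PCR, 6-FAM labelling, HpaI digestion and capillary electrophoresis; gain-of-signal fitted against DMSO baseline.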

[16] = molecular target: Estrogen receptor (Homo sapiens) (UniProt P03372); assay: ATG_ERa_TRANS: Attagene TRANS-FACTORIAL HepG2 Assay for human Estrogen Receptor alpha (ERa) (AID 2282970; active = hit-call score of the fitted dose curve at least 0.9, where 1 is the maximum); settings: HepG2 Attagene TRANS ERa GAL4 reporter, mRNA
Estrogen receptor (Homo sapiens), sequence (P03372 whole entry, looked up, the tested form may be a part): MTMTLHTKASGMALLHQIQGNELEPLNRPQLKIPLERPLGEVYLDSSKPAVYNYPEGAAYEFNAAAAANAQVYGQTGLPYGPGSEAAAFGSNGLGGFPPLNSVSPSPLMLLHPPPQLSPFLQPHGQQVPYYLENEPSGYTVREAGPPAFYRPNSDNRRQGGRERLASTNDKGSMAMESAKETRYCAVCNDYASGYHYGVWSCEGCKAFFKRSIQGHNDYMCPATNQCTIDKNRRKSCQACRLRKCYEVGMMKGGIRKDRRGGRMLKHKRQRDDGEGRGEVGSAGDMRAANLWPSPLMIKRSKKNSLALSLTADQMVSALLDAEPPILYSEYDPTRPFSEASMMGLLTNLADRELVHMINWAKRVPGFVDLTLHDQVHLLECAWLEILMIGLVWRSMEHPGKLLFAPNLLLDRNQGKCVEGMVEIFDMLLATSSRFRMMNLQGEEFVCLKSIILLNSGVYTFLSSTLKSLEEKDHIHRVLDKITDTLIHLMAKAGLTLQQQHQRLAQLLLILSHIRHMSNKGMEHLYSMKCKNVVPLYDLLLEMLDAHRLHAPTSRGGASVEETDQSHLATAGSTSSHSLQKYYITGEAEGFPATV
Outline: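 Human liver HepG2, transient transfection of multiple GAL4-UAS reporter units; TRANS format (exogenous NR-Gal4 chimera). 24 h dosing. Readout: reporter mRNA, RT-PCR, 6-FAM primer extension, HpaI digest, capillary electrophoresis. Positive direction vs DMSO.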

[17] = molecular target: Steroid hormone receptor ERR1 (Homo sapiens) (UniProt P11474); assay: ATG_ERRa_TRANS: Attagene TRANS-FACTORIAL HepG2 Assay for human Estrogen-Related Receptor alpha (ERRa) (AID 2282971; active = hit-call score of the fitted dose curve at least 0.9, where 1 is the maximum); settings: HepG2 Attagene TRANS reporter, ERRa transactivation
Steroid hormone receptor ERR1 (Homo sapiens), sequence (P11474 whole entry, looked up, the tested form may be a part): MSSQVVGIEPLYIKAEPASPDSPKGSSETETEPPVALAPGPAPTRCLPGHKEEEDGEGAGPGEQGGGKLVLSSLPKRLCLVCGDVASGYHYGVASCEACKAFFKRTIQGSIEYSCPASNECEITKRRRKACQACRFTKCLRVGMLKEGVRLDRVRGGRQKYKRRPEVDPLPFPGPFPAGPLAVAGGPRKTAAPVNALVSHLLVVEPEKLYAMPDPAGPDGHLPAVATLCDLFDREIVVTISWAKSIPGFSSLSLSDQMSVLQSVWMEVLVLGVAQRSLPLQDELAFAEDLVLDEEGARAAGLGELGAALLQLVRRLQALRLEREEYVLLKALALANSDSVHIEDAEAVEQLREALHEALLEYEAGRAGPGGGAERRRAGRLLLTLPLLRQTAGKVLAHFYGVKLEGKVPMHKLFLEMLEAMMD
Outline: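 Reporter transcript induction was quantified by RT-PCR and capillary electrophoresis of FAM-labelled, HpaI-cut products after 24 h treatment of HepG2 cells carrying transiently transfected GAL4-UAS reporter units and an exogenous ERRa-Gal4 fusion; activity scored as increase over DMSO.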

[18] = ATG_GAL4_TRANS: Attagene TRANS-FACTORIAL HepG2 Assay for GAL4 (Internal Marker) (AID 2282976; active = hit-call score of the fitted dose curve at least 0.9, where 1 is the maximum); settings: HepG2 Attagene TRANS GAL4 internal marker reporter
Outline: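 First, HepG2 cells were transfected with reporter units under GAL4-UAS control. Next, they were treated with chemical for 24 h. Finally, RNA was reverse-transcribed, PCR-amplified, FAM-labelled and resolved by capillary electrophoresis, with induction scored against DMSO.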

[19] = molecular target: X-box-binding protein 1 (Homo sapiens) (UniProt P17861); assay: ATG_Xbp1_CIS: Attagene CIS-FACTORIAL HepG2 Assay for human X-box Binding Protein 1 (XBP1) (AID 2282972); settings: HepG2 XBP1 cis-element reporter, Attagene multiplex; actives raise or lower the signal
X-box-binding protein 1 (Homo sapiens), sequence (P17861 whole entry, looked up): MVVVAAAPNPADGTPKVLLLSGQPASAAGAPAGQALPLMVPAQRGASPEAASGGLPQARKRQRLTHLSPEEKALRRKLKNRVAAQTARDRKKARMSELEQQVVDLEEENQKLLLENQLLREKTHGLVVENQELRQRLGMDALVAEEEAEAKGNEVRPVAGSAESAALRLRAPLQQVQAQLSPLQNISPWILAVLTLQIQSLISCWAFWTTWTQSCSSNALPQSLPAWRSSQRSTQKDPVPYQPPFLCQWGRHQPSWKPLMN
Outline: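 HepG2, transient MRTU transfection (cis-promoter driven), 24 h compound exposure. Total RNA → oligo(dT) RT → PCR → 6-FAM labeling → HpaI cut → CE. Bidirectional fit vs DMSO.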

[20] = ATG_M_19_TRANS: Attagene TRANS-FACTORIAL HepG2 Assay for M19 Transcription Factor (Internal Marker) (AID 2282974; active = hit-call score of the fitted dose curve at least 0.9, where 1 is the maximum); settings: HepG2 Attagene TRANS-FACTORIAL M19 internal marker reporter
Outline: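 HepG2 cells transiently transfected with multiple GAL4-UAS reporter transcription units were exposed to chemicals for 24 h. Reporter mRNA was read by RT-PCR, 6-FAM primer extension, HpaI digestion and capillary electrophoresis; gain of signal fitted relative to DMSO.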

Measured: AC50

CCCCCCCCCCCCN1CCOCC1
active: [14] 60.6 µM
not listed: [19] | [20]
inactive: all other assays above

CCCCCCCCCCCCOCCOS(=O)(=O)O
active: [3] 14.2 µM
not listed: [14] | [15] | [16] | [18] | [20]
inactive: all other assays above

COc1cc(OC)c2ccc(=O)oc2c1
not listed: [14] | [15] | [16] | [17] | [20]
inactive: all other assays above

CC(C)C(=O)OCC=Cc1ccccc1
active: [3] 16.4 µM
not listed: [17] | [18]
inactive: all other assays above

O=C1CCCCCCCCCCCC(=O)OCCO1
not listed: [16] | [18] | [20]
inactive: all other assays above

CC(C)CCOC(=O)CC(C)C
not listed: [17]
inactive: all other assays above

O=C1OCc2ccccc21
not listed: [16] | [17] | [18]
inactive: all other assays above

Cc1cc(O)c(C)c(C)c1O
active: [3] 9.14 µM | [16] 21.2 µM
not listed: [14] | [18] | [20]
inactive: all other assays above
